{
  "source": "PubChem BioAssay AID686978",
  "about": "(National Center for Advancing Translational Sciences (NCATS), 2013)",
  "note": "Hit rate of the full screen: of about 420,000 compounds, about 64,000 (15%) were called active. Roughly 27% stayed inconclusive and do not appear here. These entries were drawn from the full list. Values without a mark were called inactive. The call rests on the fitted dose curve; in most records, active means well fitted inhibition curve with a large enough effect; inconclusive means small, poorly fitted or top-dose-only effect; inactive means flat fitted curve, though single readings scatter. On the % scale 0 is the no-effect control and ±100 the full control effect; potency means the concentration at half of the fitted maximal effect.",
  "data": [
    {"assay": "qHTS for Inhibitors of human tyrosyl-DNA phosphodiesterase 1 (TDP1): qHTS in cells in absence of CPT; further: nearly all actives have a fitted effect of over 55% in size", "conditions": "DT40 Tdp1-/- hTDP1 cells, no CPT, ATP luminescence, 48 h; activity change, negative = growth inhibition: at 46.2 µM (top of the series)", "outline": "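Seeded 400 DT40-hTDP1 cells/well (vehicle DMSO, no 20 nM CPT); pinned compounds; ≥48 hr at 37 °C; CellTiter-Glo luminescence as viability measure.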", "values": [
      {"smiles": "CC(C)OCCCNc1nc2c(c(=O)n(Cc3ccccc3F)c(=O)n2C)n1C", "activity change, negative = growth inhibition": "-25.5%"},
      {"smiles": "Cc1cccc(NC(=O)c2cccc(C(=O)Nc3cccc(C)c3C)n2)c1C", "activity change, negative = growth inhibition": "-7.12%"},
      {"smiles": "CCOc1ccc(S(=O)(=O)N2CCC(c3ccccc3)CC2)cc1C(=O)O", "activity change, negative = growth inhibition": "9.36%"},
      {"smiles": "CC(=O)Nc1cccc(-c2nc3ccccc3s2)c1C", "activity change, negative = growth inhibition": "-5.62%"},
      {"smiles": "O=S(=O)(c1cccs1)N1CCc2ccccc2C1", "activity change, negative = growth inhibition": "-11.7%"},
      {"smiles": "CC(=O)Nc1ccc2nc(SCCOc3cc(C)cc(C)c3)sc2c1", "Potency": "16.4 µM (active)"},
      {"smiles": "COc1cc(C(c2c(NC(=O)c3ccco3)sc(C)c2C)N2CCOCC2)cc(OC)c1OC", "note": "(stereo unspecified)", "Potency": "29.1 µM (active)"},
      {"smiles": "O=C1OCCC1=COCCCCOC=C1CCOC1=O", "activity change, negative = growth inhibition": "-11.8%"},
      {"smiles": "CCn1c(SCC(=O)Nc2sc(C)c(C)c2C#N)nnc1C1CC1", "activity change, negative = growth inhibition": "6.18%"},
      {"smiles": "O=C(NC1CCCC1)C(c1c(F)cccc1Cl)N(C(=O)c1csnn1)C1CC1", "note": "(stereo unspecified)", "activity change, negative = growth inhibition": "-3.6%"},
      {"smiles": "COc1ccccc1NC(=O)CCSc1nnc(-c2ccc(O)cc2)o1", "activity change, negative = growth inhibition": "-19.5%"},
      {"smiles": "O=C1C(C=NCC2CCCO2)=C(O)c2ccccc21", "note": "(stereo unspecified)", "activity change, negative = growth inhibition": "-16.7%"},
      {"smiles": "O=c1oc2ccccc2cc1-c1cn(-c2ccccc2)c(=S)[nH]1", "Potency": "3.26 µM (active)"},
      {"smiles": "CCC(C(=O)Nc1ccc2c(c1)OCCO2)c1ccccc1", "note": "(stereo unspecified)", "activity change, negative = growth inhibition": "-21%"},
      {"smiles": "CN(C)c1ccc(C(CC(=O)O)C(=O)O)cc1", "note": "(stereo unspecified)", "activity change, negative = growth inhibition": "3.38%"},
      {"smiles": "C=C1O[C@@](CO)(n2cnc3c(N)ncnc32)[C@H](O)[C@@H]1O", "activity change, negative = growth inhibition": "-21.3% [at 92.5 µM]"},
      {"smiles": "C=CC[C@H](CC(=O)NCCO)C(=O)N[C@@H](COC(=O)[C@@H](CC=C)Cc1ccc(F)cc1)Cc1c[nH]c2ccccc12", "Potency": "23.1 µM (active)"},
      {"smiles": "CC(=NNC(=S)N1CCCCCC1)c1ccccn1", "Potency": "0.0164 µM (active)"},
      {"smiles": "CCCN(CC(=O)Nc1ccccc1C)C(=O)c1ccc(OCC(=O)N2CCOCC2)c(OCC)c1", "activity change, negative = growth inhibition": "-3.18%"},
      {"smiles": "Cc1cccc(NC(=O)c2cccnc2Cl)n1", "activity change, negative = growth inhibition": "21.4%"},
      {"smiles": "COc1ccc(NC(=O)CN(C)C(=O)CC2CCCCC2)cc1", "activity change, negative = growth inhibition": "2.34%"},
      {"smiles": "CCCc1ccc(OCC(O)CN2CCN(CCO)CC2)cc1", "note": "(stereo unspecified)", "activity change, negative = growth inhibition": "10%"},
      {"smiles": "COc1ccccc1C(=O)NC(=S)NC12CC3CC(CC(C3)C1)C2", "activity change, negative = growth inhibition": "-21%"},
      {"smiles": "CC1(C)CC(=O)CC2(C1)NCC(c1ccccc1Cl)c1c2[nH]c2ccccc12", "note": "(stereo unspecified)", "Potency": "16.4 µM (active)"},
      {"smiles": "COc1ccc(N(CC(=O)NC(C)(C)C)C(=O)c2ccco2)cc1", "activity change, negative = growth inhibition": "-10.6%"},
      {"smiles": "CCOCC(=O)NCc1ccc2c(c1)cc(C)n2C", "activity change, negative = growth inhibition": "-13.3%"},
      {"smiles": "O=C(Cc1cccs1)Nc1nnc(SCc2ccc(F)cc2)s1", "activity change, negative = growth inhibition": "-8.66%"},
      {"smiles": "CCOc1ccc(CCNC(=O)Nc2ccccc2)cc1OCC", "activity change, negative = growth inhibition": "-29.6%"},
      {"smiles": "Cc1ccc(S(=O)(=O)N2CCC(C(=O)OCC(=O)N3CC(=O)Nc4ccccc43)CC2)cc1", "activity change, negative = growth inhibition": "-1.96%"},
      {"smiles": "O=S1(=O)CC/C(=N\\Nc2ccc(F)cc2)c2ccsc21", "activity change, negative = growth inhibition": "-24.8%"},
      {"smiles": "COC(CNC(=O)c1ccc2c(c1)ncn2-c1cc(C)cc(C)c1)OC", "activity change, negative = growth inhibition": "-14.3%"},
      {"smiles": "Cc1ccc(S(=O)(=O)N2[C@@H](c3ccccc3F)C(C(=O)O)=CC[C@H]2c2ccc(Cl)cc2)cc1", "activity change, negative = growth inhibition": "-17.6%"},
      {"smiles": "COc1ccc(NC(=O)NCc2ccc3c(c2)OCO3)c(OC)c1", "activity change, negative = growth inhibition": "2.84%"},
      {"smiles": "C=CCn1c(SCC(=O)/C(C#N)=C(\\C)N)nc2sc(C)c(C)c2c1=O", "activity change, negative = growth inhibition": "-16.5%"},
      {"smiles": "COc1ccc(S(=O)(=O)Nc2cccnc2)c(Cl)c1Cl", "activity change, negative = growth inhibition": "-22.8%"},
      {"smiles": "CC1CCCC(N2CCN(C(=O)c3ccc(F)cc3)CC2)C1", "note": "(stereo unspecified)", "activity change, negative = growth inhibition": "0.357%"},
      {"smiles": "NS(=O)(=O)c1ccc(Nc2nc(-c3ccccc3)cs2)cc1", "activity change, negative = growth inhibition": "-16.9%"},
      {"smiles": "COC(=O)COc1cccc2c(=O)n(CC(=O)NCc3ccccc3)ccc12", "Potency": "2.06 µM (active)"},
      {"smiles": "Nc1ccc2c(c1)C(O)c1ccc(Cl)cc1-2", "note": "(stereo unspecified)", "activity change, negative = growth inhibition": "-1.47%"},
      {"smiles": "CCCCOc1ccc(C(=O)NO)cc1", "Potency": "15.8 µM (active)"},
      {"smiles": "O=C(OCC(=O)N1CCc2ccccc21)c1ccc([N+](=O)[O-])cc1", "Potency": "29.1 µM (active)"},
      {"smiles": "O=C(O)c1ccccc1CSc1nc2ccccc2s1", "activity change, negative = growth inhibition": "-19.5%"},
      {"smiles": "CO[C@@H]1CN(C)C(=O)c2cc(NC(=O)C3CC3)ccc2OC[C@H](C)N(C(=O)CN2CCOCC2)C[C@@H]1C", "activity change, negative = growth inhibition": "-1.78%"},
      {"smiles": "Fc1ccc(COc2cccc(-c3n[nH]c(=S)o3)c2)cc1", "activity change, negative = growth inhibition": "1.3%"},
      {"smiles": "Cc1ccc(Cn2cc(CN3CC(N4CCN(C)CC4)CS3(=O)=O)nn2)cc1", "note": "(stereo unspecified)", "activity change, negative = growth inhibition": "-22.6%"},
      {"smiles": "O=C(CSc1nnc(Cn2cnc3ccccc32)o1)c1ccccc1", "Potency": "10.3 µM (active)"},
      {"smiles": "Cc1cccc(C)c1-n1nnnc1C1(C)CCC(=O)N1CCOc1ccccc1", "note": "(stereo unspecified)", "activity change, negative = growth inhibition": "-25.8%"},
      {"smiles": "CC(=O)NC1(c2cccc(F)c2)CCN(CC(=O)NC(C)C)CC1", "activity change, negative = growth inhibition": "-3.98%"},
      {"smiles": "Cn1nnnc1NCc1ccc(Cl)c(Cl)c1", "activity change, negative = growth inhibition": "-15%"},
      {"smiles": "Nc1c(C(=O)Nc2ccc3c(c2)OCCO3)nnn1Cc1ccccc1", "activity change, negative = growth inhibition": "-27.2%"},
      {"smiles": "Cc1cccc(N(C)C(=O)c2cc3c(=O)[nH]c4ccc(C)cc4c3s2)c1", "Potency": "5.17 µM (active)"},
      {"smiles": "CC(C)Oc1ccc(C(=O)NC(C)(C)CO)cc1", "activity change, negative = growth inhibition": "-14.9%"},
      {"smiles": "COc1cccc(/C=C/C(=O)Nc2ccc3c(c2)OCCO3)c1", "activity change, negative = growth inhibition": "-13.1%"},
      {"smiles": "CCN1CCN(Cc2nc3c(c(=O)n(C)c(=O)n3C)n2CC(=O)c2ccccc2)CC1", "activity change, negative = growth inhibition": "1.2%"},
      {"smiles": "O=C(CN1CCCCCC1)NCCN1C(=O)S/C(=C\\c2ccccc2Cl)C1=O", "activity change, negative = growth inhibition": "-24%"},
      {"smiles": "C=CCN1C(=O)C2(OCCCO2)c2cccc(Cl)c21", "activity change, negative = growth inhibition": "10.2%"}
    ]}
  ]
}
